# Test results as given in PubChem BioAssay (EPA / NIEHS).
# Where “and” joins values, the source holds several entries; their conditions need not be identical. Equal entries are not always repeated. A structure can be active in one record and inactive in another. Calls of active or inactive are those of the source. Rule for the calls: active = hit-call score of the fitted dose curve at least 0.9, where 1 is the maximum; inactive = score below 0.9.
# Read-out: CD69, CD69 (gene 969)
# Experiment: BSK_SAg_CD69: BioMAP Diversity Plus: SAg Assay for CD69 Biomarker Activity (AID 2283089)
# Conditions: primary human HUVEC with PBMC; actives raise or lower the signal
# Protocol: BSK_SAg is a cell-based, multiplexed-readout assay that uses umbilical vein endothelium and peripheral blood mononuclear cells, a human vascular primary cell co-culture, with measurements taken at 24 hours after chemical dosing in a 96-well plate.BSK_SAg_CD69 is one of 10 assay component(s) measured or calculated from the BSK_SAg assay. It is designed to make measurements of enzyme-linked immunosorbent assay, a form of binding reporter, as detected with fluorescence intensity signals by Enzyme-linked immunosorbent assay technology.Data from the assay component BSK_SAg_CD69 was analyzed into 1 assay endpoint. This assay endpoint, BSK_SAg_CD69, was analyzed with bidirectional fitting relative to DMSO as the negative control and baseline of activity. Using a type of binding reporter, gain or loss-of-signal activity can be used to understand changes in the signaling as they relate to the gene CD69. Furthermore, this assay endpoint can be referred to as a primary readout, because this assay has produced multiple assay endpoints where this one serves a signaling function. To generalize the intended target to other relatable targets, this assay endpoint is annotated to the cytokine intended target family, where the subfamily is inflammatory factor.
# The levels of cell surface (or secreted, indicated by the prefix "s") biomarker endpoints were measured by ELISA. Overt cytotoxicity to cells in confluent adherent cultures (all systems other than the BT system) was assessed by measuring total protein levels using sulforhodamine B (SRB) staining in parallel cultures at the time of biomarker measurements, indicated as SRB endpoints. For proliferation assays for adherent cell types, individual cell types are cultured at sub-confluence and relative cell numbers quantified by SRB staining at time points optimized for each system (48 h: 3C and CASM3C systems; 72 h: BT and HDF3CGF systems; 96 h: SAg system). SRB was performed by staining cells with 0.1% SRB after fixation with 10% TCA and reading wells at 560 nm.Viability and proliferation of PBMC (T cells) was quantified by Alamar Blue reduction for the SAg and BT systems. For PBMC viability (referred to as PBMC Cytotoxicity within the assay endpoint names), cells were plated (75,000/well in a 96-well plate) and then chemical samples added for 1 h before addition of activators, SEB and TSST-1 (20 ng/mL final concentration each). Cells were incubated for 90 h. Then, Alamar Blue (20 uL/well) (Invitrogen, Cat DAL1100) was added for 6 h, and the plates were read with a fluorescence microplate reader at 546/580 nm (excitation/emission). For PBMC proliferation, cells were plated and activated as above but incubated for only 16 h prior to addition of Alamar Blue. Plates were read after 6 h.
Structure (SMILES),AC50,outcome
O=S(=O)(Cl)C(F)(F)C(F)(F)C(F)(F)C(F)(F)C(F)(F)C(F)(F)C(F)(F)C(F)(F)F,15 µM (active),inactive
O=C1c2c(O)ccc(Nc3ccc(CCO)cc3)c2C(=O)c2c([N+](=O)[O-])ccc(O)c21,14.2 µM (active),–
Cc1ccc(S(=O)(=O)C(I)I)cc1,3.25 µM (active),–
O=C(c1ccccc1)c1ccc(O)cc1O,–,inactive
OCC(F)(F)C(F)(F)C(F)(F)CO,–,inactive
O=C=NCc1cccc(CN=C=O)c1,–,inactive
Nc1cc([N+](=O)[O-])cc(Cl)c1O,–,inactive
O=C(Cl)C(F)(F)C(F)(F)C(F)(F)C(F)(F)C(F)(F)C(F)(F)F,–,inactive
Brc1nc2ccccc2s1,–,inactive
OCCCC(F)(F)C(F)(F)C(F)(F)C(F)(F)C(F)(F)C(F)(F)C(F)(F)C(F)(F)F,45.5 µM (active) and 46.7 µM (active),–
O=S(=O)(O)CCC(F)(F)C(F)(F)C(F)(F)C(F)(F)C(F)(F)C(F)(F)C(F)(F)C(F)(F)F,–,inactive
CCN(CC)c1ccc(C=O)cc1,–,inactive
CC(C)CCCC(C)CCO (stereo not given),–,inactive
CO[Si](C)(CCC(F)(F)C(F)(F)C(F)(F)C(F)(F)C(F)(F)C(F)(F)F)OC,–,inactive
NC(=O)C(F)(F)C(F)(F)C(F)(F)C(F)(F)C(N)=O,–,inactive
NCC(F)(F)C(F)(F)C(F)(F)C(F)(F)C(F)(F)C(F)(F)C(F)(F)C(F)(F)F,–,inactive
O=C(O)C(F)(F)OC(F)(F)C(F)(F)OC(F)(F)C(F)(F)OC(F)(F)F,–,inactive
C[Si](Cl)(Cl)CCC(F)(F)C(F)(F)C(F)(F)C(F)(F)C(F)(F)C(F)(F)F,–,inactive
NC(=O)C(F)(F)C(F)(F)C(F)(F)C(F)(F)C(F)(F)C(F)(F)C(F)(F)F,–,inactive

Structure (SMILES),AC50,outcome
CNS(=O)(=O)C(F)(F)C(F)(F)C(F)(F)C(F)(F)C(F)(F)C(F)(F)C(F)(F)C(F)(F)F,–,inactive
CN(C(=O)C(F)(F)C(F)(F)C(F)(F)F)[Si](C)(C)C,–,inactive
O=C(O)CCC(F)(F)C(F)(F)C(F)(F)F,–,inactive
O=C(O)C(F)(F)C(F)(F)C(F)(F)OC(F)(C(F)(F)F)C(F)(F)F,–,inactive
CCOC(C=C(C)CCC=C(C)C)OCC,–,inactive
FC(F)(F)C(F)(F)C(F)(F)CC1CO1 (stereo not given),–,inactive
O=S(=O)(O)CCC(F)(F)C(F)(F)C(F)(F)C(F)(F)F,–,inactive
FC(F)(F)C(F)(F)C(F)(F)C(F)(F)C(F)(F)C(F)(F)C(F)(F)CCI,–,inactive
C=C(C)C(=O)OCC(F)(F)C(F)(F)C(F)(F)C(F)F,–,inactive
NC(O)(C(F)(F)F)C(F)(F)F,–,inactive
CC(C)(C)c1cc(CCC(=O)NCCCCCCNC(=O)CCc2cc(C(C)(C)C)c(O)c(C(C)(C)C)c2)cc(C(C)(C)C)c1O,–,inactive
OCC(F)(F)C(F)(F)C(F)(F)C(F)(F)C(F)(F)C(F)(F)C(F)(F)C(F)(F)CO,5.61 µM (active),inactive
O=C=Nc1cccc2c(N=C=O)cccc12,–,inactive
CCN(CC)c1ccc2c(c1)Oc1cc(N(CC)CC)ccc1C21OC(=O)c2ccccc21,–,inactive
O=C(F)C1(F)C(F)(F)C(F)(F)C(F)(F)C(F)(F)C1(F)F,–,inactive
NC(=O)C(F)(F)C(F)(F)C(F)(F)C(F)F,–,inactive
OCC(O)CC(F)(F)C(F)(F)C(F)(F)C(F)(F)C(F)(F)C(F)(F)C(F)(F)C(F)(F)F (stereo not given),–,inactive
CCN(CC)c1ccc(N=Nc2ccccc2)cc1,14.3 µM (active),–
NS(=O)(=O)C(F)(F)C(F)(F)C(F)(F)C(F)(F)C(F)(F)C(F)(F)F,28.6 µM (active) and 32.5 µM (active),–
